# Rows were chosen to be rich in hits. Some 3.4% of all compounds tested hit in one or more screens of this group.
# PG9 binder = binders of HIV-1 gp120 antibody PG9, primary screen, biochemical, TR-FRET | HIV-1 gp120 / PG9 antibody interaction | TR-FRET gp120-PG9 antibody binding | inhibition, % at 6.7 µM | actives 0.43% (n = 360,000); in the data active = inhibition above about 8.5%
# AI-2 QS modul = Vibrio harveyi AI-2 quorum sensing modulators, primary screen, JMH597 strain, luminescence/OD600 ratio; Vibrio harveyi JMH597 AI-2 luminescence/OD600 ratio, 9 h; stronger effect = lower value; strain lacks LuxN and CqsS sensors; 0 = neutral-control median; activity change, % at 7.5 µM; actives 0.4% (n = 300,000); AID 2094, 2009; in the data active = activity change below about -75%, passing the limit was not always enough;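 also: luminescence divided by OD600 gain over 9 h not by final OD600 alone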
# FXN GAA850 act = FXN promoter activators, primary screen, cell-based, luciferase luminescence, HEK293 lucGAA850; actives 0.56% (n = 360,000); HEK293 lucGAA850 FXN promoter luciferase reporter, 24 h; percent of 10 µM SAHA response; AID 540364, 2011; activation, % at 6 µM;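 active = activation above the average of all compounds screened plus 3 SD, cutoff fixed separately per campaign, cut at about 7.5% in these data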
# HSF1 inh = HSF1 inhibitors in luciferase reporter cells, primary screen, cell-based, NIH3T3, luminescence; NIH3T3-HGL HSE-luciferase, MG132-induced, luminescence 8 h; stronger effect = lower value; activity change, negative = inhibition, % at 7.5 µM (by protocol); actives 0.77% (n = 300,000);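 active = more than half of replicate wells show activity change below -50%, luminescence cut by over half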;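 also: luciferase reports HSF-1 transcriptional activity via heat shock element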
# SMARCA2 activ = SMARCA2 (BRM) function activators, primary screen, cell-based, luminescence, high throughput; MG213 cells, MMTV-luciferase reporter, dexamethasone, overnight; activation, % at 9.1 µM; actives 1% (n = 370,000); in the data active = activation above about 7.8%
# HSP90 inh = HSP90 inhibitors, primary screen, cell lysate, luminescence; inhibition, % at 5.6 µM; actives 0.91% (n = 290,000); Heat shock protein HSP 90 (rabbit reticulocyte lysate; luciferase refolding); Rabbit reticulocyte lysate, luciferase refolding luminescence, 3 h;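 active = inhibition above the screen-wide mean plus 3 SD, computed separately per campaign, cut at about 16% in these data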;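 also: inhibitors lower the luminescence because luciferase stays unfolded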
# HSP90 inh confirm = HSP90 inhibitors, confirmation, cell lysate, luminescence. shares compounds with HSP90 inh. rabbit reticulocyte lysate, luciferase refolding luminescence, 3 h. inhibition, % at 5.9 µM. actives 64% (n = 2,300); in the data active = inhibition above about 18%
# luciferase ctr = firefly luciferase inhibitors, HSP90 counter-screen, confirmation, artefact control for HSP90 inhibitor project, biochemical, luminescence, triplicate | shares compounds with HSP90 inh | purified native firefly luciferase | inhibition, % at 5.9 µM | actives 48% (n = 2,300);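 active = inhibition above the mean inhibition of all tested sample wells plus 3 SD, cut at about 10% in these data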
# Target sequence (P08659 whole entry, looked up): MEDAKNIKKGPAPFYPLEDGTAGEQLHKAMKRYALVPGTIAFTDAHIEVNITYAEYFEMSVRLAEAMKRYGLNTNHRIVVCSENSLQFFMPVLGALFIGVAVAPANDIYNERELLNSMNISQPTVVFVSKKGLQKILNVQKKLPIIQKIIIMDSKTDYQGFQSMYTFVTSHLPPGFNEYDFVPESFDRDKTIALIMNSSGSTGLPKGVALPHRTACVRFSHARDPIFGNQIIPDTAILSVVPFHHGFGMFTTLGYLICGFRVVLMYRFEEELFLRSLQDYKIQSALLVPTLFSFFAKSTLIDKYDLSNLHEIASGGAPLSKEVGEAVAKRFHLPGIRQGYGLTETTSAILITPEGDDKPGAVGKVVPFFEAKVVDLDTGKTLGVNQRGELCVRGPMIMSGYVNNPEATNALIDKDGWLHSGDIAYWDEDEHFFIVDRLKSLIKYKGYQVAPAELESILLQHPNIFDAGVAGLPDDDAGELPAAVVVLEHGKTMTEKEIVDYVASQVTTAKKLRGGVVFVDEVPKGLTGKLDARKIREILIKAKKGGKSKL
# Numbers stand for hits; n = inactive; x = not tested or not shown.
SMILES,PG9 binder,AI-2 QS modul,FXN GAA850 act,HSF1 inh,SMARCA2 activ,HSP90 inh,HSP90 inh confirm,luciferase ctr
CCN(CC)CC(=O)Nc1cccc2c1C(=O)c1ccccc1C2=O,n,n,n,n,n,n,x,x
O=C(Nc1ccc(Cl)cc1)C1C2CCC3C(CCC21)C3(Cl)Cl (stereo not drawn),n,x,n,x,n,n,x,x
COc1cccc2sc(NN)nc12,n,n,n,n,n,n,x,x
COC(=O)[C@]12C[C@H](CC(=O)NCC3CCCCC3)C(=O)N(CCc3ccc(OC)c(OC)c3)C1=C[C@H](C(C)C)O[C@@H]2C1CC1,x,x,x,x,n,x,x,x
COC(=O)C1=C(C)N(Cc2ccccc2C(F)(F)F)C(=NCC2CC2)NC1c1cccc(F)c1 (stereo not drawn),n,x,x,x,n,x,x,x
COc1ccccc1NC(=O)C(=O)c1cn(CC(=O)N2CCOCC2)c2ccccc12,n,n,n,n,n,21,n,n
O=C(O)c1cccc(N/N=C/C2=C(Cl)c3cc(Cl)ccc3SC2)c1,n,n,n,n,n,18,27,30
O=C(NCCN1CCOCC1)c1ccc2c(c1)N(Cc1cccc(F)c1)C(=O)c1ccccc1S2,n,n,n,n,n,20,n,n
COc1ccc(NC(=O)OC(CN2CCCCC2)C(F)(F)F)cc1 (stereo not drawn),n,n,n,n,n,18,n,n
COC(=O)c1cc2c(c3c4cc(F)ccc4n(S(=O)(=O)c4ccccc4)c13)C(=O)N(C)C2,n,x,x,x,n,x,x,x
Cc1ccc(NC(C)C(=O)N/N=C/c2ccc([N+](=O)[O-])s2)cc1 (stereo not drawn),n,n,n,n,n,35,n,n
O=C(Nc1nc2cc3c(cc2s1)OCCO3)c1ccco1,n,n,n,-55,n,78,91,89
O=c1[nH]cnc2nn(C3OC(CO)C(O)C3O)nc12 (stereo not drawn),n,x,x,x,n,x,x,x
OC12CCCCC1C(c1ccc3c(c1)OCO3)N(Cc1ccccc1F)CC2 (stereo not drawn),n,n,n,n,n,n,x,x
O=C(Nc1ccc2c(c1)OCO2)c1ccc(Cl)cc1Cl,n,n,n,n,n,24,37,22
CCOC(=O)c1cccc(NC(=O)CN(C)S(=O)(=O)c2ccc(Br)s2)c1,x,x,x,x,n,x,x,x
O=C(COC(=O)c1ccc([N+](=O)[O-])s1)NCc1ccccc1,n,n,n,n,n,n,x,x
O=C(O)c1cccc(N/N=C/c2cccc3ccccc23)c1,n,n,n,n,n,63,87,90
O=[N+]([O-])c1ccc(S(=O)(=O)Nc2ccc3c(c2)OCCO3)cc1,n,n,n,n,n,27,n,n
O=C(/C=C/c1ccc2c(c1)OCO2)Nc1nc2ccccc2s1,n,n,n,n,n,25,62,20
Cc1ccc(NC(=O)Cc2cccc(OC(F)F)c2)c(S(=O)(=O)N2CCOCC2)c1,x,x,x,x,n,x,x,x
Cc1nc(NC(=O)c2ccccc2)sc1-c1csc(NCc2ccco2)n1,x,n,n,n,x,48.3,28.9,n
COc1ccc(C(=O)CN2C(=O)COc3ccccc32)cc1,n,n,n,n,n,n,x,x
CCCCNS(=O)(=O)CC1NCCc2ccccc21 (stereo not drawn),x,x,x,x,n,x,x,x
Cn1c(SCC(=O)OC2CCCCC2)nnc1-c1ccco1,n,n,n,n,n,21.8,n,n
SMILES,PG9 binder,AI-2 QS modul,FXN GAA850 act,HSF1 inh,SMARCA2 activ,HSP90 inh,HSP90 inh confirm,luciferase ctr
O=C(Nc1nc2ccccc2[nH]1)c1ccc(Cl)cc1,n,n,n,n,n,46.0,65.0,57.9
Cc1ccsc1/C=N/Nc1cccc(C(=O)O)c1,n,n,n,-54,n,65,94,92
CCOC(=O)c1c(C)[nH]c(=S)c(C#N)c1-c1ccc(OC)cc1,n,n,n,n,n,n,x,x
Cc1cccn2c(=O)c3cc(C(=O)NCc4ccco4)c(=N)n(C4CCCCC4)c3nc12,x,n,n,n,x,n,x,x
O=C(OCc1cn([C@H]2C[C@H](c3ccc(Cl)cc3)N(CC3CCCCC3)C[C@@H]2O)nn1)c1ccccc1,n,x,n,x,n,x,x,x
Cc1c(/C(O)=C2\C(=O)C(=O)N(CCN(C)C)C2c2cccs2)cnn1-c1ccccc1 (stereo not drawn),n,n,n,n,n,40,n,n
COC(=O)C1=C(C)N(Cc2cccc(C(F)(F)F)c2)C(=NCC2CC2)NC1c1ccccc1C(F)(F)F (stereo not drawn),n,x,x,x,n,x,x,x
COc1ccc(-c2csc(NC(=S)NC(=O)/C=C/c3ccc(C(C)C)cc3)n2)cc1OC,n,n,n,n,n,19,n,n
CC(C)C(=O)Nc1ccc(NC(=O)c2ccccn2)cn1,n,n,n,n,n,37,37,27
COc1ccccc1C(NC(C)=O)c1cc(Cl)c2cccnc2c1O (stereo not drawn),n,n,n,n,n,24,n,n
Cc1nc(NC(=O)c2ccc(F)cc2)sc1C(=O)Nc1ccc2c(c1)CCC2,n,n,n,n,n,39.0,45.7,n
C/C(=N\OCc1cccc(C(=O)O)c1)c1ccc(Cl)cc1,n,n,n,n,n,71,86,87
Cc1c(/C(O)=C2/C(=O)C(=O)N(CCN3CCOCC3)C2c2ccccn2)cnn1-c1ccccc1 (stereo not drawn),n,n,n,-85,n,76,22,36
CCOC(=O)c1cccc(NC(=O)CCS(=O)(=O)c2cccs2)c1,n,n,n,n,n,n,x,x
CC(C)N(C)c1ncnc2c1ncn2[C@H]1CN(Cc2ccc(F)cc2)C[C@@H](CO)O1,n,x,n,x,n,x,x,x
Cc1ccc(CC2(C)C(=O)Nc3c(Cl)ccc(Cl)c32)cc1 (stereo not drawn),n,x,n,x,n,x,x,x
CCOc1ccccc1NC(=O)COC(=O)COc1c(Cl)cc(Cl)c2ccc(C)nc12,n,n,n,n,n,x,x,x
C[C@H]1COc2cc(Br)ccc2S(=O)(=O)N1Cc1cn(Cc2ccc(Br)cc2)nn1,x,x,x,x,n,x,x,x
Cc1csc(NC(=O)c2cn3ccccc3n2)n1,n,n,n,n,n,54.5,70.2,62.1
C#CCOCCOCCOCCNc1nc(N2CCN(C(=O)CCCCCCCCCCNC(=O)[C@H](CCCCN)n3cc(C[C@@H](C)CC)nn3)CC2)nc(N2CCN(C(=O)CCCCCCCCCCNC(=O)[C@H](CCCCN)n3cc(C[C@@H](C)CC)nn3)CC2)n1,x,n,n,n,x,x,x,x
COC(=O)Cn1nc(C)c2ccccc2c1=O,n,n,n,n,n,n,x,x
CC(C)Oc1ccc(CCC(=O)NNC(=S)Nc2ccccc2)cc1,n,n,n,n,n,18,n,n
c1ccc(-n2cnc3cc(NCc4cccs4)ccc32)cc1,n,n,n,-66.6,n,51.3,62.6,60.7
CCC(C)c1ccc(O)c(NC(=S)NC(=O)c2cccnc2)c1 (stereo not drawn),n,n,n,n,n,n,x,x
